Shown are actives, neighbours in structure and some others; about 0.93% of the full set was active somewhere.
CIT2-GFP yeast = alters CIT2-GFP fluorescence in TOR pathway yeast screen; S. cerevisiae CIT2-GFP strain, flow cytometry, 3 h; 100 means same as DMSO wells; GFP response vs DMSO, % at 10 µM; actives 0.065% (n = 320,000); AID 2029;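 active = GFP response relative to DMSO above a set limit, near the screen mean plus 3 SD, cut at about 150% in these data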;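 also: ratio of well median GFP fluorescence to mean of DMSO wells on the plate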
AGP1-GFP MLPCN = yeast TOR pathway AGP1-GFP modulation. GFP response vs DMSO, % at 10 µM. actives 0.02% (n = 320,000). S. cerevisiae AGP1-GFP multiplex flow cytometry, 3 h; GFP as percent of DMSO wells. AID 2066;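 active = GFP response relative to DMSO above a set limit, near screen average plus 3 SD, cut at about 150% in these data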;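 also: median GFP channel fluorescence of the gated AGP1 strain per well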
MEP2-GFP yeast = modulators of TOR pathway MEP2-GFP in S. cerevisiae; S. cerevisiae MEP2-GFP strain, flow cytometry GFP, 3 h; 100% = DMSO control level; GFP response vs DMSO, % at 10 µM; actives 0.51% (n = 330,000); AID 2016;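 active = GFP response versus DMSO above a set limit, roughly screen mean plus 3 SD, cut at about 180% in these data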;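 also: median GFP fluorescence of the barcode-gated MEP2-GFP cells per well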
LAP4 TOR yeast = alters LAP4-GFP fluorescence in TOR pathway yeast screen | GFP response vs DMSO, % at 10 µM | S. cerevisiae LAP4-GFP multiplex, flow cytometry GFP, 3 h; median GFP as percent of DMSO wells | actives 0.34% (n = 320,000);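 active = GFP response vs DMSO above a set limit, about the screen mean plus 3 SD, cut at about 150% in these data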
RPL19A TOR yeast = yeast TOR pathway RPL19A-GFP modulation; S. cerevisiae RPL19A-GFP strain, flow cytometry, 3 h; active compounds read low; percent response vs DMSO, % at 10 µM; actives 0.3% (n = 330,000);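 active = percent response vs DMSO below 50%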;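 also: median channel GFP fluorescence of the barcoded RPL19A-GFP strain; lower means less RPL19A-GFP as with rapamycin TOR inhibition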
LAP4 cherry2 = second confirmation of modulators of TOR reporter LAP4-GFP in yeast. shares compounds with LAP4 TOR yeast. AID 2621. actives 20% (n = 590). GFP response vs DMSO, % at 10 µM. S. cerevisiae LAP4-GFP strain, flow cytometry GFP, 3 h;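 active = GFP signal as percent of the solvent control above about 150%, meaning raised reporter expression, limit read from the data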
MEP2-GFP pick2 = second confirmation of modulators of TOR reporter MEP2-GFP in yeast; shares compounds with LAP4 TOR yeast; S. cerevisiae MEP2-GFP strain, flow cytometry GFP, 3 h; GFP response vs DMSO, % at 10 µM; actives 10% (n = 590);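 active = GFP signal above 150% of the solvent control wells, that is a rise of more than half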;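 also: median channel GFP fluorescence of all gated yeast cells per well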
RPL19A-GFP pick2 = second confirmation of modulators of TOR reporter RPL19A-GFP in yeast | shares compounds with LAP4 TOR yeast | S. cerevisiae RPL19A-GFP strain, flow cytometry GFP, 3 h; active compounds read low; 100% means same as DMSO wells | GFP response vs DMSO, % at 10 µM | actives 3% (n = 590) | AID 2623;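 active = under 65% GFP response relative to DMSO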;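 also: median GFP channel fluorescence per well over the all cells gate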
CIT2-GFP pick2 = second confirmation of modulators of TOR reporter CIT2-GFP in yeast; shares compounds with LAP4 TOR yeast; S. cerevisiae CIT2-GFP strain, flow cytometry GFP, 3 h; DMSO control wells read 100%; GFP response vs DMSO, % at 10 µM; actives 8% (n = 590); AID 2624;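 active = GFP response vs DMSO above about 150%, limit read from the data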;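 also: median green fluorescence per well over all gated yeast cells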
AGP1 GFP CP2 = second confirmation of modulators of TOR reporter AGP1-GFP in yeast; shares compounds with LAP4 TOR yeast; S. cerevisiae AGP1-GFP strain, flow cytometry GFP, 3 h; percent response vs DMSO, % at 10 µM; 590 tested, under 10 active;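 active = over 150 percent of DMSO response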;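 also: median GFP channel fluorescence over all cells without mother daughter split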
Yeast autofluor = counter-screen for compound autofluorescence in yeast s288c cells; 610 tested, under 10 active; fluorescence change (kMESF span) at 33 µM; shares compounds with LAP4 TOR yeast; S. cerevisiae s288c, 520 nm autofluorescence, flow cytometry, 3 h; active compounds read high; zero means same as solvent-only cells;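 active = fluorescence span over the dose series, or activity score, above about 33, limit read from the data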
s288c autofl DR = TOR screen hit shows autofluorescence in yeast s288c; 110 tested, under 10 active; AID 488829; S. cerevisiae s288c parental, compound autofluorescence, flow cytometry, 3 h; fluorescence change (span) at 33 µM; shares compounds with LAP4 TOR yeast;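 active = fluorescence change span, or the activity score built from it, above 25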
TORC1 bypass = stops wildtype yeast growth while TORC1 bypass cells still grow; shares compounds with LAP4 TOR yeast; S. cerevisiae BY4741 spot growth rating, 48-72 h; active compounds read low; growth rating (0-3) at 30 µM; 120 tested, under 10 active; AID 504456;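 active = growth rating at most 1 for wild type yeast while the TORC1 bypass strain still grows fully, rated 3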
Hits are given with their value; 0 = inactive; ? = inconclusive; - = no result shown; + = active, no number.

SMILES | CIT2-GFP yeast | AGP1-GFP MLPCN | MEP2-GFP yeast | LAP4 TOR yeast | RPL19A TOR yeast | others
CCc1nnc(SCC(=O)Nc2ccc(F)cc2)o1 | - | 0 | 0 | 0 | 0
C=CCOc1cccc(C(=O)/C=C2/C(=O)Nc3ccccc32)c1 | 0 | 0 | 0 | 0 | 0 | Yeast autofluor=0
O=C(CS(=O)c1ccccc1[N+](=O)[O-])Oc1ccc(Br)cc1 (stereo not given) | 0 | 0 | 0 | 170 | 0 | Yeast autofluor=0
Cc1cc(S(=O)(=O)ON2C(=O)c3ccccc3C2=O)ccc1F | 0 | 0 | 0 | 173 | 0 | Yeast autofluor=0
COCCNc1nc(N)c([N+](=O)[O-])c(Nc2cccc(F)c2)n1 | - | - | - | - | - | s288c autofl DR=0;TORC1 bypass=0
COc1ccc(C(=O)NCc2ncccc2C)cc1OC1CCN(C(C)=O)CC1 | 0 | 0 | 0 | 0 | 0
COC(=O)c1cc(N2C(=O)C3C(C2=O)C2(C)C=CC3(C)O2)ccc1Cl (stereo not given) | 0 | 0 | 0 | 162 | 0 | Yeast autofluor=0
CN1C(=O)c2ccc(C(=O)NCc3ccccn3)cc2C1=O | 0 | 0 | 0 | 0 | 0
CNc1nc(N)c([N+](=O)[O-])c(Nc2ccccc2OC)n1 | 0 | 0 | 0 | 0 | 0 | s288c autofl DR=0;TORC1 bypass=0
COCCSc1nnc(NC(=O)Cc2ccc(OC)cc2)s1 | 0 | 0 | 0 | 0 | 0
Cc1cc(NC(=S)Nc2ccc(C)c(Cl)c2)n[nH]1 | 0 | 0 | 0 | 0 | 0
O=C(Nc1ccccc1Cl)C(Cl)C(=O)c1ccccc1 (stereo not given) | - | - | - | - | - | LAP4 cherry2=0;MEP2-GFP pick2=0;RPL19A-GFP pick2=0;CIT2-GFP pick2=0;AGP1 GFP CP2=0
O=c1c2ccccc2oc2cc(C#CC3(O)CCCCC3)ccc12 | 0 | 0 | 0 | 153.4 | 0 | LAP4 cherry2=0;MEP2-GFP pick2=0;RPL19A-GFP pick2=0;CIT2-GFP pick2=0;AGP1 GFP CP2=0
O=C(CN1C(=O)c2ccccc2S1(=O)=O)Nc1ccon1 | 0 | 0 | 0 | 0 | 0
COc1ccc(/C=C/C(=O)NC(=S)NNC(=O)c2cnccn2)cc1 | 0 | 0 | 0 | 225 | 0 | Yeast autofluor=0;s288c autofl DR=0;TORC1 bypass=0
Cc1cccnc1Nc1nc(-c2ccccc2)cs1 | 0 | 0 | 0 | 0 | 0
Nc1nc(NCCc2ccccc2)nc(Nc2cccc(F)c2)c1[N+](=O)[O-] | - | - | - | - | - | s288c autofl DR=0;TORC1 bypass=0
COc1cccc(Nc2nc(N)c([N+](=O)[O-])c(Nc3cccc(F)c3)n2)c1 | - | - | - | - | - | s288c autofl DR=0;TORC1 bypass=0
COc1ccc(/C=N/NC(=O)c2cccc(S(=O)(=O)N3CCCC3)c2)cc1O | 0 | 0 | 0 | 0 | 0
CCC1CCCCN1C(=O)C(=O)c1cn(CC(=O)N(CC)CC)c2ccccc12 (stereo not given) | 181 | 0 | 0 | 0 | 0 | LAP4 cherry2=0;MEP2-GFP pick2=0;RPL19A-GFP pick2=0;CIT2-GFP pick2=0;AGP1 GFP CP2=0
COCCOC(=O)C1=C(C)NC2=C(C(=O)CC(C)(C)C2)C1c1cccnc1 (stereo not given) | 0 | 0 | 0 | 0 | 0
COCCNc1nc(N)c([N+](=O)[O-])c(NCC2CCCO2)n1 (stereo not given) | 0 | 0 | 0 | 0 | 0
C=C1CCN([C@@H](C)C(=O)OCc2cccc(C)c2)S(=O)(=O)c2ccccc21 | 0 | 0 | 0 | 153 | 0 | LAP4 cherry2=0;MEP2-GFP pick2=0;RPL19A-GFP pick2=0;CIT2-GFP pick2=0;AGP1 GFP CP2=0
CC(=O)Oc1oc(-c2ccccc2)nc1C=Nc1ccc(N(C)C)cc1 | 0 | 0 | 0 | 0 | 0 | Yeast autofluor=0
CCN(Cc1nc(-c2ccc(OC)c(OC)c2)no1)C(=O)c1ccc2c(c1)OCO2 | 0 | 0 | 0 | 0 | 0
SMILES | CIT2-GFP yeast | AGP1-GFP MLPCN | MEP2-GFP yeast | LAP4 TOR yeast | RPL19A TOR yeast | others
COc1ccc(N(CC(=O)NCc2ccc3c(c2)OCO3)C(=O)c2csnn2)cc1 | 0 | 0 | 0 | 0 | 0
CC(C)(C)c1ccc(-c2cnco2)cc1 | 0 | ? | ? | 0 | 0 | LAP4 cherry2=0;MEP2-GFP pick2=0;RPL19A-GFP pick2=0;CIT2-GFP pick2=0;AGP1 GFP CP2=0
O=C1C2C3C=CC(C4CC34)C2C(=O)N1CCCCN1CCN(c2ccc(F)cc2)CC1 (stereo not given) | 0 | 0 | 0 | 0 | 0
Cc1cccc(Nc2nc(-c3cccs3)cs2)n1 | 0 | 0 | 0 | 0 | 0
C/C(=N\Nc1ncnc2sc(C)c(C)c12)c1ccccn1 | + | 203 | + | 869 | 0 | Yeast autofluor=94
Oc1oc(-c2ccccc2)nc1C=Nc1ccccc1 | 0 | 0 | 0 | 0 | 0
O=C(NCC(=O)N1CCN(c2ccccc2O)CC1)C1CCCCC1 | 0 | 0 | 0 | 0 | 0
Cc1ccc(-c2nc(C=Nc3ccccc3)c(O)o2)cc1 | 0 | 0 | 0 | 0 | 0
Oc1ccc(COCc2ccccc2)c2cccnc12 | 0 | 0 | 0 | 160 | 0 | Yeast autofluor=0
COc1ccccc1C(=O)Nc1ccnn1C1CCN(CCCC2CCCC2)CC1 | 0 | 0 | 0 | 0 | 0
COC(=O)C1CN(C(=O)C(C)Oc2ccc(C(C)C)cc2)c2ccccc2O1 (stereo not given) | 0 | 0 | 0 | 0 | 0
CCN(CC(=O)Nc1ccccc1C(F)(F)F)CC(=O)NC1CC1 | 0 | 0 | 0 | 0 | 0
CNc1nc(N)c([N+](=O)[O-])c(Nc2cc(OC)ccc2OC)n1 | - | - | - | - | - | s288c autofl DR=0;TORC1 bypass=0
Cc1ccc(N=C2NC(=O)/C(=C/C=C/c3ccco3)S2)cc1 | 0 | 0 | 0 | 0 | 0
O=C(CSc1ccc(-c2ccccn2)nn1)Nc1ccc(F)cc1F | 161 | 0 | 0 | 0 | 0 | LAP4 cherry2=0;MEP2-GFP pick2=0;RPL19A-GFP pick2=0;CIT2-GFP pick2=0;AGP1 GFP CP2=0
Nc1nc(NCc2ccco2)nc(Nc2cccc(F)c2)c1[N+](=O)[O-] | 0 | 0 | 0 | 0 | 0 | s288c autofl DR=0;TORC1 bypass=0
Cc1ccc(C)c(S(=O)(=O)ON2C(=O)c3ccccc3C2=O)c1 | 0 | 0 | 0 | 0 | 0
